Bioassay records: PubChem BioAssay, National Center for Advancing Translational Sciences (NCATS)
FBPA coupling cs – inhibits coupling enzyme system, counter-screen for aldolase hits; coupling enzyme system counterscreen, AmpLite Red fluorescence; activity change, negative = inhibition, % at 58.2 µM, hits read low; 290,000 tested, 0.67% active; AID 2472; in the data active = activity change below about -30%
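Counterscreen of the coupled detection system alone, without aldolase: glyceraldehyde-3-phosphate coupling enzymes plus AmpLite Red readout. Compounds at 57.5 uM final, 10 min RT preincubation, 20 min RT reaction, fluorescence 525/598 nm.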
Sfp PPTase inh – Sfp phosphopantetheinyl transferase inhibition; Biochemical Sfp PPTase activity, qHTS; Potency, µM, without a hit: largest response in the series, negative = inhibition, actives largely listed as inhibitors; AID 1490; 310,000 tested, 3.5% active;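 note: the enzyme is Sfp with the accession as filed and its product quenches rhodamine fluorescence; potency is the fitted concentration of half-maximal effect; 0% = enzyme reaction without inhibitor and -100% = no enzyme wells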
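Step 1, compound plus 15 nM Sfp-PPTase, 15 min, room temperature. Step 2, add rhodamine-CoA (5 uM) and BHQ-2-YbbR (12.5 uM). Step 3, read 525/598 nm fluorescence at 0 and 30 min.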
G9a inh – inhibitors of human histone lysine methyltransferase G9a; G9a H3K9 monomethylation, AlphaScreen, 2 h; Potency, µM (highest dose often 102 µM), for the others: at the highest dose activity, negative = inhibition, actives largely listed as inhibitors; 350,000 tested, 8.8% active; AID 504332; note: potency is the fitted concentration of half-maximal effect; nearly all actives have a fitted effect of over 75% in size
Target sequence (Q96KQ7 913-1193 limits assumed): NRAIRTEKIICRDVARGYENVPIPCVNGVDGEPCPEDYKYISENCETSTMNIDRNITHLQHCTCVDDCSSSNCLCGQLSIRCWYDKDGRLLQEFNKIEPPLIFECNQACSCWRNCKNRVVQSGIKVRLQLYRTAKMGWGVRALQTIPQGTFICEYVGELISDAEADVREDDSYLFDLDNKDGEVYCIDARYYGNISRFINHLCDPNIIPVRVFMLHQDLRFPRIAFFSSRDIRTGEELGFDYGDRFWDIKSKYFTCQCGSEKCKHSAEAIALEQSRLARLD
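AlphaScreen detection with an anti-monomethyl H3K9 antibody quantified product after a 2 h room-temperature reaction containing 500 nM biotinylated H3K9 peptide, 20 µM SAM and 20 nM enzyme, which had been preincubated 15 min with compound.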
Tau fluor cs – counter-screen for tau fibril formation inhibitors; tau K18 P301L Alexa594 fluorescence, heparin fibrillization; Potency, µM (titrated, usually from 57.7 µM), for inactives: top-dose activity change, negative = decrease; 280,000 tested, 0.93% active; AID 1463; note: potency is the fitted concentration of half-maximal effect; nearly all actives have a fitted effect of over 55% in size
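Human tau K18 P301L (15 uM unlabeled, 0.24 uM Alexa 594-labeled) in 100 mM sodium acetate pH 7 with 20 uM heparin, 6 hr at 37 C. ThT 30 uM added, 1 hr ambient; Alexa 594 FP and total fluorescence read at 555/632 nm.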
Tau fibril ThT – tau fibrillization inhibition (ThT binding) | P10636 | recombinant tau K18 P301L, heparin-induced fibrillization, ThT fluorescence | Potency, µM (series often up to 57.4 µM), for the others: at the highest dose activity, negative = inhibition, hits mostly inhibitors | 270,000 tested, 2.1% active | AID 1460; note: potency is the fitted concentration of half-maximal effect; nearly all actives have a fitted effect of over 55% in size
Target sequence (P10636 561-689 P618L limits assumed): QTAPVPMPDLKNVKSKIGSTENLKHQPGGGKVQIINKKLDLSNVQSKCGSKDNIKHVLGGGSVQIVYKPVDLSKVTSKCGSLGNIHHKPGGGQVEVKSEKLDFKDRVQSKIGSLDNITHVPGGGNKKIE
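Fibril formation assay: tau K18 P301L at 15 uM with trace Alexa 594 label, heparin inducer 20 uM, pH 7 sodium acetate buffer, 37 C for 6 hr; endpoint ThT signal.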
Tau fibril FP – tau fibrillization inhibition (FP); P10636; Potency, µM (doses to about 57.7 µM), for inactives: at the top dose activity, negative = inhibition, most hits filed as inhibitors; K18 P301L tau heparin fibrillization, Alexa594 FP, 6 h; 280,000 tested, 0.39% active; note: potency is the fitted concentration of half-maximal effect; nearly all actives have a fitted effect of over 55% in size
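Steps: dispense K18 P301L tau (15 uM plus 0.24 uM Alexa 594 tracer, final) in pH 7 sodium acetate; add compound; add heparin (20 uM final); incubate 6 hr, 37 C; add ThT (30 uM final); after 1 hr ambient, read FP.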
Starred values were filed as active, the others as inactive; [ ] = another dose, or the depositor's remark. Rows were chosen to be rich in hits. Some 11% of all compounds tested hit in one or more screens of this group. Unless noted, calls come from the whole dose curve; as a rule, active = well fitted curve in the direction sought with a large enough effect; inconclusive = small, poorly fitted or top-dose-only effect, or another doubt; inactive = no such curve, though single readings can be large; an effect the other way counts as inactive or inconclusive. Unless noted, % is set by controls: 0 for no effect and ±100 for the full control effect.

`Cc1cc(C)cc(C(=O)NC(CC(N)=O)c2ccc(NCC3CC3)c([N+](=O)[O-])c2)c1` (stereo not drawn) gave FBPA coupling cs -5, Sfp PPTase inh 6% and G9a inh 79µM*.
Screening CCCc1nnc2n1N=C(c1ccc([N+](=O)[O-])cc1)CS2 returned FBPA coupling cs 4, Sfp PPTase inh 3%, G9a inh 71µM*, Tau fluor cs -18%, Tau fibril ThT -23% and Tau fibril FP -8%.
For O=C(N/N=C/c1ccccn1)c1ccccc1 the results were FBPA coupling cs 7, Sfp PPTase inh inconclusive, G9a inh inconclusive, Tau fluor cs -9%, Tau fibril ThT -7% and Tau fibril FP -1%.
For CCc1cccc(CC)c1NC(=O)Cn1nnc2sc(-c3ccccc3)cc2c1=O the results were G9a inh 10%[59 µM], Tau fluor cs -11%, Tau fibril ThT -3% and Tau fibril FP -13%.
`CCOC(=O)CSc1nnnn1-c1cccc2ccccc12` gave FBPA coupling cs 4, Sfp PPTase inh -2%, G9a inh 10µM*, Tau fluor cs 3%, Tau fibril ThT 5% and Tau fibril FP inconclusive.
Screening Cc1ccc(C)c(NS(=O)(=O)c2ccc3[nH]c(=O)oc3c2)c1 returned FBPA coupling cs 12, Sfp PPTase inh 4%, G9a inh 45µM*, Tau fluor cs -28%, Tau fibril ThT -17% and Tau fibril FP 12%.
`Cc1[nH][nH]c(=O)c1C(c1ccccc1[N+](=O)[O-])C(C#N)C#N` (stereo not drawn) gave FBPA coupling cs -9, Sfp PPTase inh -66%, G9a inh 40µM*, Tau fluor cs -22%, Tau fibril ThT inconclusive and Tau fibril FP -13%.
O=C(NCc1ccc2c(c1)OCO2)c1ccc2c(c1)N(Cc1ccc(F)cc1)C(=O)c1ccccc1S2=O (stereo not drawn) was read as G9a inh -2%[59 µM], Tau fluor cs -24%, Tau fibril ThT 2% and Tau fibril FP -11%.
Screening CCOc1ccccc1NS(=O)(=O)c1cc2[nH]c(=O)c(=O)[nH]c2cc1C returned G9a inh -5%[59 µM], Tau fluor cs 4%, Tau fibril ThT 1% and Tau fibril FP -3%.
Screening CCOC(=O)N1CCN(c2nc(-c3ccc(Cl)cc3)cs2)CC1 returned FBPA coupling cs 1, Sfp PPTase inh inconclusive, G9a inh 11µM*, Tau fluor cs -13%, Tau fibril ThT inconclusive and Tau fibril FP 3%.
For Cc1ccc(C)c(NC(=O)C(=O)NCCc2csc(-c3cccc(F)c3)n2)c1 the results were G9a inh 11%[59 µM], Tau fluor cs -7%, Tau fibril ThT -3% and Tau fibril FP 1%.
`O=C(Nc1nc2c(s1)CCCC2)c1cc(-c2ccncc2)nc2ccccc12` gave FBPA coupling cs 1, Sfp PPTase inh -10%, G9a inh inconclusive, Tau fluor cs -28%, Tau fibril ThT inconclusive and Tau fibril FP 11%.
Screening O=C(Nc1ccc(N2CCOCC2)cc1)c1cc2c(s1)CCCCC2 returned FBPA coupling cs 2, Sfp PPTase inh 6%, G9a inh 32µM*, Tau fluor cs inconclusive, Tau fibril ThT 10µM* and Tau fibril FP 8%.
O=C(Nc1cccc(Cl)c1)c1cccc(N2C(=O)C3CC=CCC3C2=O)c1 (stereo not drawn) was read as FBPA coupling cs 0, Sfp PPTase inh -7% and G9a inh 79µM*.
For Cc1noc(C)c1S(=O)(=O)N(CC(=O)NCCc1ccc(Cl)cc1)c1ccc(C(C)C)cc1 the results were G9a inh 1µM*, Tau fluor cs -13%, Tau fibril ThT -2% and Tau fibril FP -13%.
N#Cc1nc(-c2ccco2)oc1N1CCC(Cc2ccccc2)CC1 was read as FBPA coupling cs 0, Sfp PPTase inh -10%, G9a inh 28µM*, Tau fluor cs inconclusive, Tau fibril ThT -22% and Tau fibril FP 14%.
For O=C(NCc1ccco1)c1cc(-c2ccccc2)nc2ccccc12 the results were FBPA coupling cs 1, Sfp PPTase inh -6%, G9a inh 13%[2.33 µM], Tau fluor cs -24%, Tau fibril ThT -2% and Tau fibril FP -4%.
`O=C(COc1ccccc1)Nn1cnc2ccccc21` gave FBPA coupling cs -1, Sfp PPTase inh inconclusive, G9a inh 20µM*, Tau fluor cs -5%, Tau fibril ThT -7% and Tau fibril FP -1%.
Screening CN1CCN(C2CC(=O)N(c3ccc4c(c3)OCCO4)C2=O)CC1 (stereo not drawn) returned FBPA coupling cs 1, Sfp PPTase inh -1%, G9a inh 45µM*, Tau fluor cs -8%, Tau fibril ThT -7% and Tau fibril FP 12%.
For O=C1NC(=Nc2ccccc2Cl)S/C1=C\c1cc([N+](=O)[O-])ccc1O the results were FBPA coupling cs 9, Sfp PPTase inh inconclusive and G9a inh 35µM*.
`Brc1ccc(/C=N/Nc2ccc3ccccc3n2)cc1` gave FBPA coupling cs -3, Sfp PPTase inh inconclusive, G9a inh 12%[0.0925 µM], Tau fluor cs inconclusive, Tau fibril ThT inconclusive and Tau fibril FP -7%.
Screening Cc1ccc2cc(CN(CC3CCCO3)C(=S)NCc3ccco3)c(=O)[nH]c2c1 (stereo not drawn) returned FBPA coupling cs -5, Sfp PPTase inh 45µM*, G9a inh inconclusive, Tau fluor cs -30%, Tau fibril ThT inconclusive and Tau fibril FP -9%.
For COC(=O)CCCC1=CC2=CC(=O)C(C)(OC(=O)c3cnc4ccccc4n3)C(=O)C2=CO1 (stereo not drawn) the results were FBPA coupling cs 0, Sfp PPTase inh 11%, Tau fluor cs -5%, Tau fibril ThT -3% and Tau fibril FP 2%.
`COc1ccc(SCc2cc(=O)c3cc(Cl)ccc3[nH]2)cc1` gave G9a inh 3%[59 µM], Tau fluor cs -8%, Tau fibril ThT 1% and Tau fibril FP -10%.
For CS(=O)(=O)C1=NSC2=NC(=O)/C(=C\c3ccc(-c4ccccc4)o3)C(=N)N21 the results were FBPA coupling cs 2, Sfp PPTase inh -13%, G9a inh 50µM*, Tau fluor cs -4%, Tau fibril ThT inconclusive and Tau fibril FP 12%.
CSc1ccccc1C(=O)Nc1cc([N+](=O)[O-])ccc1C was read as FBPA coupling cs 1, Sfp PPTase inh -13%, G9a inh 10µM*, Tau fluor cs -9%, Tau fibril ThT inconclusive and Tau fibril FP 5%.
For CN1CCc2nc3sc(C(=O)NCc4ccccc4)c(N)c3cc2C1 the results were FBPA coupling cs -6, Sfp PPTase inh -27%, G9a inh 11µM*, Tau fluor cs inconclusive, Tau fibril ThT 14µM* and Tau fibril FP -12%.
